The text below walks through data of PubChem BioAssay.

A short description of assay [1]: inhibitors of TNFa-induced NFkB p65 translocation, primary screen, imaging, HUVEC, MLSMR starter and 10KST1 sets (AID 438;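 active = inhibition above 20% together with a positive visual image hit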;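 also: compound added about 3h40 before a 20 min TNFalpha stimulation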;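 as to inhibition: signal is the nuclear over cytoplasmic p65 intensity ratio per well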). Particulars: HUVEC TNFa-induced p65 nuclear translocation; cell count: measured here: nuclei count (cytotoxicity indicator), at 2.08 µM; inhibition: at 2 µM, stronger effect = higher value, 0% TNFa-plus-vehicle, 100% no-TNFa wells.
Assay [2] is described as follows: inhibitors of mutant huntingtin aggregation, primary screen, imaging, exon1htt(103Q)mCFP cells, high-content imaging (AID 483;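 active = visual image review flags a hit and inhibition of aggregation exceeds 20%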;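 also: compound exposure lasted 3 days before fixation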;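 as to nuclei count: percent of the per-plate median nuclei count of sample wells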). To be noted: exon1htt(103Q)mCFP cell line, aggregate imaging, at 2 µM; inhibition of aggregation: stronger effect = higher value; nuclei count: measured here: cell count, toxicity.
Assay [3] is described as follows: inhibitors of E-selectin induction by TNFa, primary screen, imaging, HUVEC, immunofluorescence, MLSMR starter and 10KST1 sets (AID 487;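 active = visually confirmed hit in the image check and inhibition above 20%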;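 as to inhibition: signal is fraction of cell area covered by stained E-selectin grains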;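 as to nuclei count: 100% = median nuclei count of all wells on the same plate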). To be noted: HUVEC TNFalpha-induced E-selectin immunofluorescence imaging, at 2 µM; inhibition: stronger effect = higher value; nuclei count: measured here: cell number, toxicity.
Assay [4] has as its target Voltage-gated potassium channel subunit beta-2 (Rattus norvegicus) (UniProt P62483). Description: KvBeta enzyme negative modulators, primary screen, biochemical, NADPH fluorescence (AID 622).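 Also: slope of raw intensity against log time taken from 70 to 1610 s.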 Particulars: recombinant KvBeta, 4-cyanobenzaldehyde reduction, at 10 µM, stronger effect = higher value.
The target is the same in assay [5]. Description: KvBeta positive modulators, primary screen, biochemical, NADPH fluorescence (AID 623;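 active = NADPH fluorescence slope more negative than the mean of all samples by about 3 SD, 99.7% confidence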;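 also: fluorescence intensity change per second fitted from 20 to 320 s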). Particulars: Recombinant KvBeta, NADPH fluorescence decrease slope, 10 min; at 10 µM; stronger effect = lower value.
Assay [6] addresses Alpha-2C adrenergic receptor (Homo sapiens) (UniProt P18825). Description: modulators of alpha2C/GIRK thallium flux, primary screen, cell-based, HEK293 alpha2C/GIRK1/2 (AID 624;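 active = fluorescence slope after compound addition differing from the mean of all screened samples at 99.7% confidence, in either direction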;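 also: slope of fluorescence ratio to pre-addition baseline per second over 15 to 24 s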). Particulars: thallium flux BTC fluorescence, at 10 µM, actives lie on both sides.
Assay [7] is described as follows: inhibitors of Sendai virus-induced IRF3 signaling, primary screen, TLR/RLR signaling modifier project, cell-based, Sendai virus stimulus, luciferase, 10K MLSCN set (AID 602276;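 active = inhibition at or above 50% at 10 µM; inactive = inhibition below 50%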;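 also: firefly luciferase from ISG56 promoter only with Renilla not read in this screen; 0% = Sendai virus plus DMSO and 100% = medium plus DMSO without virus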). Particulars: HEK293 RL24 IRF3 luciferase reporter, at 10 µM, stronger effect = higher value. In general terms: A reporter such as luciferase makes a cellular process visible.
Assay [8] is described as follows: inhibitors of poly I:C-induced TLR3 signaling, primary screen, cell-based, poly I:C stimulus, luciferase, 10K MLSCN set (AID 602277;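 active = inhibition of the reporter signal at or above 50%; inactive = inhibition below 50%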). To be noted: HEK293-TLR3 RL24 IRF3 luciferase reporter, at 10 µM, stronger effect = higher value.

SMILES strings stand for the structures. Calls of active or inactive are those of the source.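 The calls were made as follows, unless noted: active = fluorescence slope higher than the sample average by over 3 SD (cut at about -0.22 in these data, passing the limit was not always enough); inactive = the rest.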

Sequence of Voltage-gated potassium channel subunit beta-2 (Rattus norvegicus) (P62483 whole entry, looked up): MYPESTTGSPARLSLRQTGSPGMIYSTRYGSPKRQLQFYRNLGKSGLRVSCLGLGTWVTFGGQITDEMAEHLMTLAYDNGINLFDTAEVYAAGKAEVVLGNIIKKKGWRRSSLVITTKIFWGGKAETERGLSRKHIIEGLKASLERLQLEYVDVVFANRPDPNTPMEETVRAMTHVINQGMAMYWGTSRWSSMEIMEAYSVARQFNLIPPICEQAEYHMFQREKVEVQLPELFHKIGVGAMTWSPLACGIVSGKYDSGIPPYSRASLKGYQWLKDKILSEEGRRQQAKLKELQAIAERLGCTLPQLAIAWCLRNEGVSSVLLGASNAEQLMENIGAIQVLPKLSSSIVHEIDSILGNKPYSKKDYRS
Sequence of Alpha-2C adrenergic receptor (Homo sapiens) (P18825 whole entry, looked up): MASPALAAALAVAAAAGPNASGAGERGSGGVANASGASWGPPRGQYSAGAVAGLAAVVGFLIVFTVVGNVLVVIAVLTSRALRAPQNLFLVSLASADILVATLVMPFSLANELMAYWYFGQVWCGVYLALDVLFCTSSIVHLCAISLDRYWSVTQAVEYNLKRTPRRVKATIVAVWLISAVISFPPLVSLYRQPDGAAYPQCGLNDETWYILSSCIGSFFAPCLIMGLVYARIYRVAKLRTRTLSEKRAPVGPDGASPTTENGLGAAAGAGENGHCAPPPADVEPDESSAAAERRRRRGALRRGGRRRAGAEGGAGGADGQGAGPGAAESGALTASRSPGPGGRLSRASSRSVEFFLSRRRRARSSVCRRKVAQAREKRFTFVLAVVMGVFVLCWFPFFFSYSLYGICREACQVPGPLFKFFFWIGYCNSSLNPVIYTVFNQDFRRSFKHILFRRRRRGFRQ

A word on the inhibition: it is the change of the read-out against control, counted positive when it falls. Consider `CCCC(=O)Nc1nnc(CC(=O)OCC)s1`, for which the cell count in assay [1] was found to be 799. Besides, the inhibition was -7.3% (inactive) in assay [1], -35.4% (inactive) in assay [3], -5.88% (inactive) in assay [7] and 15.8% (inactive) in assay [8]. The inhibition of aggregation in assay [2] is 11% (inactive). For the same compound, the nuclei count in assay [2] turned out to be 95.6%; in assay [3], 113%. Besides, in assay [4], the fluorescence slope was -0.614 (inactive). The NADPH fluorescence slope in assay [5] was 1.3e-05 (inactive). Also, the slope in assay [6] is 0.00516 (inactive).

Take `Cc1cccc(CCNC(=O)CCc2nc(-c3ccccc3F)no2)c1`: the cell count in assay [1] amounted to 357. Further, the inhibition in assay [1] was 2.8% (inactive); in assay [3] it was -2.7% (inactive); in assay [7] it was -0.595% (inactive); in assay [8] it was 2.35% (inactive). The inhibition of aggregation in assay [2] was -1.1% (inactive). Besides, the nuclei count in assay [2] is 101%; in assay [3] it was 114%. In assay [4], the fluorescence slope is -0.415 (inactive). Besides, the NADPH fluorescence slope in assay [5] was -2.4e-05 (inactive). The slope in assay [6] is 0.00305 (inactive).

In the case of `CC1=C(C(=O)NC2CCC(C)CC2)C2(CCC(C)CC2)OC1=O` (stereo not given), the cell count in assay [1] was determined as 640. In addition, the inhibition in assay [1] was 17.2% (inactive); in assay [3] it was 5.3% (inactive); in assay [7] it was 10.7% (inactive); in assay [8], 15.1% (inactive). The inhibition of aggregation in assay [2] was -14.7% (inactive). The figures for the nuclei count in assay [2] and in assay [3] were 99.8% and 126%, respectively. The fluorescence slope in assay [4] was -0.486 (inactive). Besides, the NADPH fluorescence slope in assay [5] is 7.7e-06 (inactive). In addition, in assay [6], the slope was 0.00549 (inactive).

For `O=S(=O)(c1cccs1)N1CCN(C/C=C/c2ccccc2)CC1`, the cell count in assay [1] was determined as 359. Further, the inhibition is 2.4% (inactive) in assay [1], 62.2% (inactive) in assay [3], 10.2% (inactive) in assay [7] and 9.74% (inactive) in assay [8]. Also, in assay [2], the inhibition of aggregation is -19.8% (inactive). The nuclei count in assay [2] came out at 108%; in assay [3] it was 94.8%. Also, in assay [4], the fluorescence slope is -0.492 (inactive). Further, in assay [5], the NADPH fluorescence slope is -4.5e-05 (inactive). Besides, the slope in assay [6] is 0.00442 (inactive).

With `c1ccc2c(Cn3ccnc3)c[nH]c2c1`, the cell count in assay [1] was 410. Moreover, the inhibition in assay [1] is 6.5% (inactive); in assay [3], -12.3% (inactive); in assay [7] it was 6.54% (inactive); in assay [8] it was 38.9% (inactive). In assay [2], the inhibition of aggregation was -17.6% (inactive). The values for the nuclei count in assay [2] and in assay [3] were 90% and 96.2%, respectively. Moreover, the fluorescence slope in assay [4] was -0.414 (inactive). The NADPH fluorescence slope in assay [5] was -0.000163 (inactive). Further, the slope in assay [6] is 0.00685 (inactive).

`CC1=C(C(=O)OC(C)C)C(c2ccccn2)n2ncnc2N1` (stereo not given): the cell count in assay [1] was found to be 751. The inhibition was -0.6% (inactive) in assay [1], -75.2% (inactive) in assay [3], 0.999% (inactive) in assay [7] and 30.5% (inactive) in assay [8]. In addition, in assay [2], the inhibition of aggregation is -35.6% (inactive). Further, the results for the nuclei count in assay [2] and in assay [3] were 79.5% and 110%, respectively. In addition, the fluorescence slope in assay [4] is -0.569 (inactive). The NADPH fluorescence slope in assay [5] was -3e-05 (inactive). Further, the slope in assay [6] is 0.00699 (inactive).

Consider `CCCOC(=O)CSc1nc(N)c(C#N)c(CC)c1C#N`, for which the cell count in assay [1] was found to be 377. Besides, the inhibition in assay [1] was 3.3% (inactive); in assay [3], -97.1% (inactive); in assay [7] it was -7.11% (inactive); in assay [8] it was -13.9% (inactive). Moreover, the inhibition of aggregation in assay [2] is 18% (inactive). For the same compound, the nuclei count came to 97.7% in assay [2] and 113% in assay [3]. In assay [4], the fluorescence slope is -0.532 (inactive). In assay [5], the NADPH fluorescence slope was -2.3e-05 (inactive). Also, the slope in assay [6] was 0.00456 (inactive).

Take `O=c1c2cc(N3CCOCC3)ccc2[nH]c(=S)n1CCCN1CCCC1`: in assay [1], the cell count was found to be 739. For the same compound, the inhibition in assay [1] was 3% (inactive); in assay [3], -35% (inactive); in assay [7] it was 3.61% (inactive); in assay [8], 32.7% (inactive). In addition, in assay [2], the inhibition of aggregation is 6.2% (inactive). Also, the nuclei count in assay [2] turned out to be 105%; in assay [3], 106%. Moreover, the fluorescence slope in assay [4] was -0.0484 (active). Besides, in assay [5], the NADPH fluorescence slope is -1.6e-06 (inactive). Further, the slope in assay [6] is 0.00568 (inactive).

As to `O=C(CSc1nnc(CNC(=O)c2cccs2)o1)NCCc1ccccc1`, the cell count in assay [1] stood at 644. In addition, the inhibition in assay [1] was -2.2% (inactive); in assay [3] it was -25.7% (inactive); in assay [7], 18.5% (inactive); in assay [8], 16.6% (inactive). Besides, the inhibition of aggregation in assay [2] was -14.6% (inactive). The nuclei count amounted to 82.7% in assay [2] and 115% in assay [3]. In assay [4], the fluorescence slope was -0.375 (inactive). Besides, the NADPH fluorescence slope in assay [5] was -4.4e-05 (inactive). The slope in assay [6] is 0.00483 (inactive).

As to `CC1CCc2c(sc(N)c2C(N)=O)C1` (stereo not given), the cell count in assay [1] was 722. Further, the inhibition in assay [1] was -4.4% (inactive); in assay [3], 16.5% (inactive); in assay [7] it was 5.07% (inactive); in assay [8], 6.01% (inactive). The inhibition of aggregation in assay [2] is 6.1% (inactive). Further, the nuclei count was found to be 88.3% in assay [2] and 98.4% in assay [3]. In addition, the fluorescence slope in assay [4] is -0.371 (inactive). In addition, in assay [5], the NADPH fluorescence slope is -1.7e-06 (inactive). Besides, the slope in assay [6] was 0.00501 (inactive).
